Source: PubChem BioAssay AID485270 (The Scripps Research Institute Molecular Screening Center, 2010)
Hit rate of the full screen: of about 330,000 compounds, about 5,800 (1.8%) were called active. Cut-off read from the data, not from the text of the source: active = inhibition mostly above about 38% (no sharp cut-off); inactive = mostly below about 40%. The list comes from a sample in which actives are over-represented; it also holds similar structures and randomly drawn compounds.

Molecular target: Orexin/Hypocretin receptor type 1 (Homo sapiens) (UniProt O43613)
Sequence (O43613 whole entry, looked up): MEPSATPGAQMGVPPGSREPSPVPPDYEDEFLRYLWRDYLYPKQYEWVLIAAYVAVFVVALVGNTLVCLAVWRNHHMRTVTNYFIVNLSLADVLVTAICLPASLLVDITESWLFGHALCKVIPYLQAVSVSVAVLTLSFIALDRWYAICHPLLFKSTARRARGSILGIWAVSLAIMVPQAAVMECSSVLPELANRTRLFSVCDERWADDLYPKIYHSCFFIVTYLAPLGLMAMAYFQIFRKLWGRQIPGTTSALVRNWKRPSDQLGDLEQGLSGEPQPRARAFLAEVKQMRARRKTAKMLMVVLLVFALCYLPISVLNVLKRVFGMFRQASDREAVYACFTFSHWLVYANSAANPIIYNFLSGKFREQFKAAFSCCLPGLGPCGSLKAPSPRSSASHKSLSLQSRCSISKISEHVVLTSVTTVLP
Experiment: antagonists of human orexin 1 receptor (OX1R) (AID 485270);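 note: 0% = agonist challenge alone and 100% = reference antagonist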
Settings: OX1R-expressing cells, FRET antagonist read-out; at 6.6 µM; active compounds read high

SMILES | inhibition
CN(C)C(=O)CCc1ccc2c3c([nH]c2c1)[C@]1(C)[C@@H](C(=O)N2CCOCC2)C[C@H](CC(=O)NCCc2ccccn2)C(=O)N1CC3 | 8.14% (inactive)
COc1ccccc1/C=C1\SC(=O)N(CCC(=O)N(C)C2CCS(=O)(=O)C2)C1=O (stereo not drawn) | 16.6% (inactive)
Cc1ccc(C(=O)NNC(=O)CSc2nnc3ccccn23)cc1 | 0.4% (inactive)
NS(=O)(=O)c1ccc(CNC(=S)NC(=O)c2ccco2)cc1 | 4.56% (inactive)
CN(C)CCNC(=O)/C(=C/c1cccc([N+](=O)[O-])c1)NC(=O)c1ccccc1 | 12.9% (inactive)
CC(NC(=O)c1ccccc1SCC(=O)N1CCCC1)c1ccccc1 (stereo not drawn) | 6.4% (inactive)
CCNC(=O)CSc1nc(-c2ccccc2)cs1 | 16.1% (inactive)
COCCNC(=O)Nc1ccc2nc(-c3ccco3)c(-c3ccco3)nc2c1 | 113% (active)
COc1cc(/C=N\Nc2nc(-c3cccs3)c(NC(C)=O)s2)ccc1O | 8.13% (inactive)
O=C(NCCc1ccc(F)cc1)c1ccc2nccnc2c1 | 9.11% (inactive)
Cc1cc(C(C)(C)C)oc1C(=O)N(CC(=O)NC1CCCC1)Cc1ccc(Cl)cc1 | 22.5% (inactive)
COc1ccc2sc(-c3ccc(S(C)(=O)=O)cc3)c(-c3ccc(C(N)=O)cc3)c2c1 | 8.78% (inactive)
CN(CCc1ccccc1)C(=O)c1cccc(NC(=O)Cc2ccc([N+](=O)[O-])cc2)c1 | 14.3% (inactive)
CSc1ccc(/C=N\NC(=O)CC(=O)NC(C)C)cc1 | 9.93% (inactive)
COc1ccc(-c2nnc(NC(=O)CS(=O)(=O)c3ccc(Cl)cc3)o2)c(OC)c1 | 47.9% (active)
COc1ccc(C(=O)NC2CCCc3c2cnn3-c2cccc(C)c2C)c(OC)n1 (stereo not drawn) | 38.4% (inactive)
COc1ccc(CNc2nc3c(c(=O)[nH]c(=O)n3C)n2Cc2ccccc2)cc1 | -5.7% (inactive)
COc1ccc(CN(Cc2ccc(OC)cc2)C(=O)c2cccs2)cc1 | 5.1% (inactive)
CC(NC(=O)c1ccccc1F)c1cccc2ccccc12 (stereo not drawn) | 29.1% (inactive)
c1csc(-c2cn3c(n2)SCC3)c1 | 2.55% (inactive)
COc1ccc(C)cc1-n1nnnc1SCc1nc2ccccc2c(=O)[nH]1 | 35.5% (inactive)
C=CC[C@H](CC(=O)N(CCO)Cc1ccccc1)C(=O)N[C@@H](COC(=O)[C@@H](CC=C)Cc1ccc(F)cc1)Cc1ccccc1 | 10.8% (inactive)

SMILES | inhibition
Cn1c(N)c(C(=O)COC(=O)c2ccc3ccccc3c2)c(=O)n(C)c1=O | 44.9% (active)
CC(C)(C)OC(=O)C[C@H]1C/C=C\C[C@@H](CC(=O)N[C@H](CO)Cc2ccccc2)C(=O)NC[C@@H](c2ccccc2)OC1=O | 8.19% (inactive)
O=S(=O)(Nc1ncnc2sccc12)c1cccc(F)c1 | 3.31% (inactive)
CN(C)/C=C(/C(=O)c1ccc(Cl)c(Cl)c1)c1nnnn1-c1ccccc1 | 4.6% (inactive)
N#C/C(=C1/CCCN1)c1ccccn1 | 5.71% (inactive)
Cc1cccc(C)c1NC(=O)CCS(=O)(=O)c1cccc2nsnc12 | 70.3% (active)
CCOc1ccc(OCC)c(NC(=O)CN(C)S(=O)(=O)c2cccc3nsnc23)c1 | 41.7% (inactive)
Cc1cccc(N=Nc2c(C)[nH]n(-c3ccccc3)c2=O)c1 | 6.48% (inactive)
COC(=O)c1cccc(NC(=O)c2cccc(N3C(=O)CCC3=O)c2)c1 | 4.2% (inactive)
Cc1ccc(C(=O)NCC(=O)NC2CC2)cc1 | -0.69% (inactive)
CC1CCCCC1NC(=O)Cn1cnc2c1c(=O)n(C)c(=O)n2C (stereo not drawn) | 4.33% (inactive)
COc1ccc(/C=C/C(=O)Nc2ccc(C34CC5CC(CC(O)(C5)C3)C4)cc2)cc1OC | 18.9% (inactive)
CC(C)(C)NC(=O)CN(C(=O)c1csnn1)c1ccccc1-c1ccccc1 | 67.4% (active)
CC(=O)c1ccc(-c2nnc(CCC(=O)N(C)Cc3cnc4ccccn34)o2)s1 | 40.1% (active)
CS(=O)(=O)n1nc(-c2ccco2)nc1N | -7.64% (inactive)
CC1CCCCC1NC(=O)Cn1c(=O)cnc2ccccc21 (stereo not drawn) | 7.4% (inactive)
CC(C)n1cnc2c(NCc3ccccc3)cc(OCC3CCN(C)CC3)cc21 | 19.4% (inactive)
CC[C@]12c3[nH]c4ccc(Cl)cc4c3CCN1C(=O)[C@@H](CC(=O)NCCN1CCOCC1)C[C@@H]2C(=O)N1CCN(C(=O)C2CC2)CC1 | 3.88% (inactive)
Cc1ccc(-c2c[n+](=O)c3c(n2[O-])CCC3)cc1 | 17.4% (inactive)
COC(=O)N/N=C/c1cn(CCCOc2ccc(C)cc2)c2ccccc12 | 13.5% (inactive)
O=C(CCS(=O)(=O)c1cccc2nsnc12)N1CCN(c2ccccc2F)CC1 | 73% (active)
O=C(CN1C(=O)NC(Cc2c[nH]c3ccccc23)C1=O)Nc1ccccc1C(F)(F)F (stereo not drawn) | 3.6% (inactive)

SMILES | inhibition
COc1ccc(S(=O)(=O)N2CCCCCC2)cc1NC(=O)Cc1ccc(OC)c(OC)c1 | 8.64% (inactive)
COc1ccc(CCNC(=O)c2cc3sccc3n2C)cc1OC | 20.4% (inactive)
COc1ccc(-n2c(SCC(=O)Nc3ccc4c(c3)OCO4)nnc2C(C)N2CCCCC2)cc1 (stereo not drawn) | 7.85% (inactive)
COc1ccc(OCC(=O)NNC(=O)C2CCC2)cc1 | -2.24% (inactive)
COc1cc(Cl)c(C)cc1NC(=O)CSc1nnc(CN2CCCC2)o1 | 3.58% (inactive)
Cc1cc([N+](=O)[O-])ccc1NC1CCCC1 | 10.2% (inactive)
COc1ccc(N2CCN(c3ccc([N+](=O)[O-])cc3Cl)CC2)cc1 | 11.7% (inactive)
O=C(NCc1ccc2c(c1)OCO2)c1cc([N+](=O)[O-])ccc1N1CCOCC1 | 19.9% (inactive)
CC(=O)Oc1ccc(C(C)=O)c2c1OCCO2 | 88.7% (active)
COc1ccc(NC(=O)CS(=O)(=O)c2ccccc2)cc1 | -4.46% (inactive)
Cc1cc(NC(=O)c2cccc(N3C(=O)CCC3=O)c2)no1 | 11.9% (inactive)
N#CC(=C1SC=CS1)c1nc(-c2ccccc2)cs1 | 105% (active)
CCN(C(=O)CSc1cccc[n+]1[O-])c1ccccc1 | 0.91% (inactive)
O=C(N/N=C/c1cc(Br)c(O)c([N+](=O)[O-])c1)C(O)(c1ccccc1)c1ccccc1 | 28.3% (inactive)
O=C(O)c1ccccc1CSc1nc2ccccc2s1 | 5.76% (inactive)
O=C(Nc1ccc2ccccc2c1)Nc1ccc2snnc2c1 | 60.2% (active)
Cc1ccc(NC(=O)COC(=O)C2CC2)cc1S(=O)(=O)N1CCOCC1 | 4.49% (inactive)
Cc1ccc(NC(=O)Cn2cnc3c(OCc4ccccc4)ncnc32)cc1C | 6.27% (inactive)
Cc1noc(C)c1S(=O)(=O)N(CC(=O)Nc1ccc2c(c1)OCCO2)c1ccc(C(C)C)cc1 | 23.3% (inactive)
COc1cccc(CC2(CO)CCCN(Cc3ccc(OC(F)F)cc3)C2)c1 (stereo not drawn) | 13.4% (inactive)
CC(=O)N1CCCc2cc(S(=O)(=O)N3CCCC(C(=O)NCc4ccc(Cl)cc4)C3)ccc21 (stereo not drawn) | 10.5% (inactive)
Cc1[nH]n(-c2ccccc2)c(=O)c1/C=N/NC(=O)c1ccoc1C | 17.4% (inactive)

SMILES | inhibition
Cc1ccc(C(=O)OCC(=O)N2CCCCCC2)cc1S(=O)(=O)N1CCOCC1 | 24.3% (inactive)
COc1cccc(C(=O)NC(=O)Nc2nc(C)cc(C(F)(F)F)n2)c1 | 64.4% (active)
N#Cc1nc(-c2cccc3ccccc23)oc1N | 71.4% (active)
CCCOc1ccc(/C(O)=C2/C(=O)C(=O)N(CCN(C)C)C2c2ccc(OC)c(OC)c2)cc1 (stereo not drawn) | 31.1% (inactive)
C[C@H](CO)N1C[C@H](C)[C@H](CN(C)C(=O)Nc2ccc(C(F)(F)F)cc2)Oc2c(NC(=O)c3ccncc3)cccc2C1=O | 12.5% (inactive)
O=C(C[C@@H]1C/C=C\CCC(=O)OC[C@@H]2CCCN2C1=O)NCCO | 4.18% (inactive)
O=C(Nc1cccnc1)c1ccc(Cl)cc1[N+](=O)[O-] | 22.6% (inactive)
Cc1nc2ccccc2n1CC(O)c1ccccc1 (stereo not drawn) | 17.1% (inactive)
O=[N+]([O-])c1ccc(N/N=C2/CCCCC2c2ccccn2)c([N+](=O)[O-])c1 (stereo not drawn) | 49.2% (active)
COc1ccc2sc(-c3ccc(N(C)C)cc3)c(C#CCO)c2c1 | 50.3% (active)
Oc1ccc2ccccc2c1N=Nc1nccs1 | 99.3% (active)
O=C(COC(=O)/C=C/c1cccc(Cl)c1)NCc1cccs1 | 5.6% (inactive)
CC(C)NC(=O)Nc1cccc2c1O[C@H](CN(C)S(=O)(=O)c1cccs1)[C@@H](C)CN([C@H](C)CO)C2=O | -2.12% (inactive)
Nc1nc(-c2sc3nc4c(cc3c2N)CCCC4)nc(N2CCOCC2)n1 | 95.8% (active)
CN(CCO)S(=O)(=O)c1ccc2c(c1)C(=O)c1cc(S(=O)(=O)N(C)CCO)ccc1-2 | 57.6% (active)
O=C(COC(=O)c1ccc([N+](=O)[O-])o1)NC12CC3CC(CC(C3)C1)C2 | 23.2% (inactive)
CCOC(=O)C/C(C)=N\Nc1ccc([N+](=O)[O-])cc1[N+](=O)[O-] | 55.3% (active)
CCCCNC(=O)C(C)N(CCN(C)C)C(=O)CCCN1C(=O)NC(c2ccc(Cl)cc2)C(C(=O)OCc2ccccc2)=C1C (stereo not drawn) | 13.9% (inactive)
c1coc(CNc2ncnc3ccccc23)c1 | 37.9% (inactive)
COc1cccc(CC2(CO)CCCN(CC3=Cc4cc(OC)ccc4OC3)C2)c1 (stereo not drawn) | 25.7% (inactive)
COc1ccc(CCNC(=O)C(=O)NCC2CCCN2S(=O)(=O)c2cccs2)cc1OC (stereo not drawn) | 17.3% (inactive)
COc1ccc(CCn2c(NN=C3CCCC3)nc3c2c(=O)[nH]c(=O)n3C)cc1 | 18.2% (inactive)
